Assay results published in ChEMBL document CHEMBL1157539, “Thousands of chemical starting points for antimalarial lead identification” (Nature, 2010).

Columns and labels:
Format in all cases: functional
[1] = system: Plasmodium falciparum; assay: GSK_TCMDC: Inhibition of Plasmodium falciparum 3D7 in whole red blood cells, using parasite LDH activity as an index of growth. Test compounds present at 2uM
[2] = system: HepG2; assay: GSK_TCMDC: Percent inhibition of human HepG2 cell line. Test compounds present at 10uM.
[3] = system: Plasmodium falciparum; assay: GSK_TCMDC: Inhibition of Plasmodium falciparum Dd2 in whole red blood cells, using parasite LDH activity as an index of growth. Test compounds present at 2uM

Structure (SMILES)	Inhibition [1] [%]	Inhibition [2] [%]	Inhibition [3] [%]
COc1c(C2CCN(CCCCNC(=O)C=Cc3ccccc3C(F)(F)F)CC2)ccc2c1CCCC2	96	98	
Cc1nc(Cl)c2c(-c3ccccc3)csc2n1	84	0	
CC(C)C(=O)NC(NC(=S)Nc1ccc(Br)cc1)C(Cl)(Cl)Cl (stereo not drawn)	93	0	
Brc1ccsc1-c1nc(NC2CCN(Cc3ccccc3)CC2)no1	80	0	
COc1cc2c(cc1C(F)(F)F)N(C(=O)Nc1ccc(Br)cn1)CC2	97	16	
c1ccc2sc(-c3csc(Nc4ccncc4)n3)nc2c1	86	0	
C=CC(C)C1OC(=O)c2cc(OC)cc(OC)c21 (stereo not drawn)	100	100	
Cc1nn(-c2ccccc2)nc1C(=O)N(Cc1ccc(-c2ccc(CNCCc3ccc(S(C)(=O)=O)cc3)cn2)cc1)C1CC1.O=C(O)C(F)(F)F	84	9	
COc1ccc(NC(=O)c2ccc(-c3cccc(OCc4ccccc4)c3)cc2)cc1N1CCN(C)CC1	85	29	
CC1CN(c2ccc3[nH]cc(Sc4ccc(-c5cccs5)cc4)c3c2)CC(C)N1.Cl (stereo not drawn)	89	29	
C[C@H]1CN(Cc2ccc(-c3cccc(CNC(=O)c4cccc(C(=O)c5ccc(Cl)c(Cl)c5)c4)c3)s2)CCN1.O=C(O)C(F)(F)F	99	3	
Nc1nc(O)c2cc(CNc3ccc(C(=O)N[C@@H](CCC(=O)O)C(=O)O)cc3)ccc2n1	96	2	
CCN1CCN(c2cc(C)c3cc(NC(=O)c4ccc(C(C)(C)C)cc4)ccc3n2)CC1	85	34	
CC(Sc1nnc(-c2ccccc2Br)[nH]1)C(=O)Nc1ccc(F)cc1 (stereo not drawn)	90	0	
COc1ccc(NS(=O)(=O)c2ccc(Oc3nc(C)nc4sc5c(c34)CCCC5)cc2)cc1	96	5	
CCn1c(-c2nonc2N)nc2c(-c3cccc(NC(=O)NCc4ccccc4)c3)ncc(OCCCN)c21.O=C(O)C(F)(F)F	99	5	
COc1cc(OC)cc(C(=O)Nc2nc(-c3ccc(NC(=O)c4ccccc4)cc3)cs2)c1	88	16	
CNC(=O)c1ccc(/C=C/C(=O)N2CCc3ccc(-c4ccccc4)cc3C2c2cccc(C(F)(F)F)c2)cc1 (stereo not drawn)	91	9	
COc1cccc(-c2cc3c(NCc4ccncc4)nccc3s2)c1	87	0	
CN(C)Cc1ccc(CNC2CCN(Cc3ccccc3Cl)CC2)cc1.O=C(O)C(F)(F)F	82	23	
COc1ccc(CCN2CC[C@H](CNc3nc(-c4ccccc4)nc4ccccc34)C2)cc1S(N)(=O)=O.O=C(O)C(F)(F)F	85	54	
CCc1cc(-c2n[nH]c(C(F)(F)F)c2-c2ccccc2)c(O)cc1OC	84	9	
O=C(O)CCSc1ncnc2[nH]cnc12	100	7	

Structure (SMILES)	Inhibition [1] [%]	Inhibition [2] [%]	Inhibition [3] [%]
CC(C)Cc1csc(NC(=O)C=Cc2ccco2)c1C(=O)O	82	4	
COc1cc2ncnc(Nc3ccc(OC(F)(F)c4ccccc4)cc3)c2cc1OC.Cl	91	14	
CN1CCC(N2CCN(C(=O)c3cccc(-c4cccc(-c5nc6ccccc6[nH]5)c4)c3)CC2)CC1	100	10	
COc1cccc(-c2nc(Nc3ccncc3)c3ncn(C)c3n2)c1.O=C(O)C(F)(F)F	94	14	
Cc1cc(OCCCN2CCC(NC(=O)c3ccc(Br)cc3)C2)c2ccccc2n1 (stereo not drawn)	85	13	
Cc1ccc(-n2c(C)cc(C(=O)CN3C(=O)NC(Cc4ccccc4)C3=O)c2C)cc1 (stereo not drawn)	82	0	
CCS(=O)(=O)c1ccc(/C(=N/OC)c2ccc[nH]2)cc1	85	0	
O=C(Nc1ccc(OC2CCN(CC3CC3)CC2)c(Cl)c1)c1ccc2ncccc2c1.O=C(O)C(F)(F)F	84	19	
O=C(Nc1cccc(Cl)c1)c1cc2ccccc2cc1O	97	4	
O=C(O)C(F)(F)F.O=C(O)CCc1ccc(-c2c[nH]c3ncc(-c4ccc5ncccc5c4)cc23)cc1	88	30	
CC1(C)C(=O)N=C2C1=C(O)C(=O)c1ccccc12	93	0	
CC(=O)Nc1cccc(Nc2c3ccccc3nc3ccccc23)c1	82	31	
Cl.Oc1cccc(Nc2ccnc3cc(-c4nccs4)ccc23)c1	98	0	
O=C(c1ccccc1)N1CCC[C@](CCCN2CCN(c3ccccc3O)CC2)(c2ccc(Cl)c(Cl)c2)C1	80	16	
S=C(Nc1ccc(Cl)cc1)Nc1ccc(Nc2ccccc2)cc1	84	14	
N#Cc1cc(N(CCCOc2cccc(OC(F)(F)F)c2)Cc2ccccc2C(F)(F)F)ccc1C(F)(F)F	94	2	
COc1ccc2c(c1)C(C)(CCCN(C)C)C(=O)N2C.O=C(O)C(=O)O (stereo not drawn)	93	8	
O=C(Nc1ccc(C(F)(F)F)cc1)c1cc(Cl)cc2nc(C(F)(F)F)[nH]c12	100	86	
N=C1SC(=Cc2cn[nH]c2-c2ccc(F)cc2)C(=O)N1c1nccs1	91	28	
Br.Oc1ccc(CCNCCCCCNCCCc2ccc(Cl)cc2)cc1O	91	22	
O=C(NCCCCN1CCC(c2ccc3c(c2OCCOCCO)CCCC3)CC1)c1ccc(-c2ccc(C(F)(F)F)cc2)cc1	97	44	
CN(C)c1ccc(NC(=O)Nc2ccnc3ccccc23)cc1Br.Cl	98	21	
COc1ccc(CN2CCN(CC(=O)Nc3cc(Cl)ccc3-n3cncn3)CC2)cc1F	93	0	

Structure (SMILES)	Inhibition [1] [%]	Inhibition [2] [%]	Inhibition [3] [%]
O=C(CN1C(=O)CC1S(=O)(=O)Cc1ccco1)NCCCCCCc1ccc(F)cc1 (stereo not drawn)	95	0	
CC(CC1CCCCC1)NCc1ccccc1OCCC(=O)N1CCCC1C(N)=O (stereo not drawn)	97	5	
Cc1ccc(-c2cnc3[nH]cc(-c4ccc(C(=O)O)c(C)c4)c3c2)cc1C.O=C(O)C(F)(F)F	96	37	
CO/N=C(\C)c1ccc2c(c1)CCN(CCC1CCC(NC(=O)c3cccc(-c4noc(C)n4)c3)CC1)CC2.Cl (stereo not drawn)	90	42	
O=c1ccc2ccc(O)c(O)c2o1 [DAPHNETIN]	85	4	
Cc1ccc(Nc2c3ccccc3nc3ccc(C)cc23)cc1	88	26	
CCN(CC)CCCN(C(=O)Nc1cc(F)cc(F)c1)c1nc(-c2ccc(F)cc2)cs1	82	27	
COc1ccc(CNC(=O)Nc2cccc(-c3csc(NC(=N)N)n3)c2)cc1	80	8	
CC(C)CNC(=O)c1ccc(-c2cccc(CN3CCC(N4CCCC4)CC3)c2)nc1.O=C(O)C(F)(F)F	81	4	
O=C(Nc1cccc(-c2nn3ccccc3c2-c2ccnc(Nc3cccc(F)c3)n2)c1)C1CCCCC1	85	44	
Cl.O=C(NCCCCN1CCC(c2ccc3c(c2OCCCO)CCCC3)CC1)c1ccc(-c2ccc(C(F)(F)F)cc2)c(CO)c1	95	66	
CN(C)Cc1cccc(-c2ccc(NC(=O)c3ccc4c(=O)n(Cc5cnn(C)c5)cnc4c3)cc2)c1	80	12	
Cc1cc2c(cc1C(F)(F)F)N(C(=O)Nc1ccc(C(=O)NCCN3CCCC3)cc1)CC2	100	10	
O=C(Nc1nccs1)c1sc2ccccc2c1O	96	0	
CCCCNC(=O)C1CCCN(C(=O)c2ccc(O)c(-c3ccc(Cl)c(Cl)c3)c2)C1 (stereo not drawn)	83	3	
Cc1cc(OCCCN2CCCC2)ccc1NC(=O)COc1ccc(Cl)cc1C(=O)c1cc(C#N)cc(C(F)(F)F)c1	85	18	
Cc1nc(Nc2ccc(F)cc2)nc(N2CCc3ccccc3[C@@H]2C)c1C.Cl	92	12	
O=CO.c1ccc2c3c([nH]c2c1)C(c1ccc2c(c1)CCO2)N(c1ncnc(N2CCN(CCCN4CCOCC4)CC2)n1)CC3 (stereo not drawn)	80	37	
Cc1csc2nc(C(C)c3ccc(NC(=O)c4cccs4)cc3)oc(=O)c12 (stereo not drawn)	90	0	
COc1cc(Cc2cnc(N)nc2N)ccc1OCc1csc(-c2ccc(Cl)cc2)n1	93	39	
CCN(CC)CCCC(C)Nc1ccnc2cc(Cl)ccc12.O=P(O)(O)O.O=P(O)(O)O (stereo not drawn) [CHLOROQUINE PHOSPHATE]		12	96
O=[N+]([O-])c1ccc(-n2nc(-c3cccnc3)n(Cc3ccco3)c2=S)c(Cl)c1	95	13	
COc1cc(CCNCC(O)c2ccc([N+](=O)[O-])c(OCc3ccccc3)c2)cc(OC)c1OC.Cl (stereo not drawn)	98	11	
